Measured values taken from the supplement of paper PMC10849652.
Of roughly 7,900 targets only a part is listed; those with a hit were picked by preference. About 0.6% of all pairs of compound and target were hits. Values without a mark were called inactive.

Columns and labels:
Assay in all cases: log2 fold change, soluble protein after heating vs DMSO (PISA); higher = thermal stabilisation; K562 cells, 10 uM, 30 min; active = over 0.2 and 3.5 SD of the protein, either way, in both replicates (recomputed)
bafetinib = compound: Cc1ccc(NC(=O)c2ccc(CN3CC[C@H](N(C)C)C3)c(C(F)(F)F)c2)cc1Nc1nccc(-c2cncnc2)n1 [bafetinib]
In short: (§1)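 For each measurement, 10 μM compound was applied for 30 min to K562 cells at 2×10^6 cells/mL. Aliquots were heated for 3 min across 48°C-58°C, pooled, and extracted in PBS with 0.5% NP-40 at 4°C; the supernatant after 21,000xg for 90 min was soluble protein. This was quantified by TMTpro 16plex LC-MS/MS with channel sums equalised, and thermal stability was reported relative to control samples from duplicates, on a log2 fold-change scale.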

nilotinib = compound: Cc1cn(-c2cc(NC(=O)c3ccc(C)c(Nc4nccc(-c5cccnc5)n4)c3)cc(C(F)(F)F)c2)cn1 [nilotinib]
In short: as §1

[1] = compound: Cc1nc(Nc2n[nH]c3c2CN(C(=O)N[C@H](CN(C)C)c2ccccc2)C3(C)C)c2sccc2n1
In short: as §1

dasatinib = compound: Cc1nc(Nc2ncc(C(=O)Nc3c(C)cccc3Cl)s2)cc(N2CCN(CCO)CC2)n1 [dasatinib]
In short: as §1

[2] = compound: Cc1ncc(-c2ccnc(Nc3ccc(S(C)(=O)=O)cc3)n2)n1C(C)C
In short: as §1

[3] = compound: Cn1cc(-c2ccc3c(c2)CCN3C(=O)Cc2cccc(C(F)(F)F)c2)c2c(N)ncnc21
In short: as §1

mubritinib = compound: FC(F)(F)c1ccc(/C=C/c2nc(COc3ccc(CCCCn4ccnn4)cc3)co2)cc1 [mubritinib]
In short: as §1

[4] = compound: NC(=O)c1cnc(N[C@@H]2CCCC[C@@H]2N)nc1Nc1cccc(-n2nccn2)c1
In short: as §1

[5] = compound: NC1(c2ccc(-c3nc4ccn5c(=O)[nH]nc5c4cc3-c3ccccc3)cc2)CCC1
In short: as §1

[6] = compound: NCC(=O)Nc1ccc(-n2nc(C(F)(F)F)cc2-c2ccc3c(ccc4ccccc43)c2)cc1
In short: as §1

citarinostat = compound: O=C(CCCCCCNC(=O)c1cnc(N(c2ccccc2)c2ccccc2Cl)nc1)NO [citarinostat]
In short: as §1

silmitasertib = compound: O=C(O)c1ccc2c(c1)nc(Nc1cccc(Cl)c1)c1ccncc12 [silmitasertib]
In short: as §1

[7] = compound: O=C1NC(=O)C(c2cnc3ccccn23)=C1c1cn2c3c(cc(F)cc13)CN(C(=O)N1CCCCC1)CC2
In short: as §1

[8] = compound: c1cc(OCCN2CCCCC2)cc(-c2n[nH]c3ccc(-c4nnc[nH]4)cc23)c1
In short: as §1

[9] = compound: Cn1cc(-c2ccc3nnc(C(F)(F)c4ccc5ncccc5c4)n3n2)cn1
In short: as §1

tipifarnib = compound: Cn1cncc1[C@@](N)(c1ccc(Cl)cc1)c1ccc2c(c1)c(-c1cccc(Cl)c1)cc(=O)n2C [tipifarnib]
In short: as §1

[10] = compound: NC(=O)Nc1cc(-c2cccc(F)c2)sc1C(=O)N[C@H]1CCCNC1
In short: as §1

entinostat = compound: Nc1ccccc1NC(=O)c1ccc(CNC(=O)OCc2cccnc2)cc1 [entinostat]
In short: as §1

[11] = compound: Cc1cccc(CC(=O)N2CCc3c2ccc(-c2cn(C)c4ncnc(N)c24)c3F)n1
In short: as §1

vorinostat = compound: O=C(CCCCCCC(=O)Nc1ccccc1)NO [vorinostat]
In short: as §1

Chain of UniProt P30281 (P30281 whole entry, looked up): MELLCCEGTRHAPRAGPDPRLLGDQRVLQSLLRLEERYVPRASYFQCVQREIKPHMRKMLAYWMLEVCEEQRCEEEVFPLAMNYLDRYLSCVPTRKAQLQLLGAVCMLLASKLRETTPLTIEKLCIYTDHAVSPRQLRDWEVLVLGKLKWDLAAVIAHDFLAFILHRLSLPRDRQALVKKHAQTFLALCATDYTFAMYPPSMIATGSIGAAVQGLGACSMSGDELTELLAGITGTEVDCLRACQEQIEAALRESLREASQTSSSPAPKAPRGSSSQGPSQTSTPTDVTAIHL
Chain of UniProt Q14194 (Q14194 whole entry, looked up): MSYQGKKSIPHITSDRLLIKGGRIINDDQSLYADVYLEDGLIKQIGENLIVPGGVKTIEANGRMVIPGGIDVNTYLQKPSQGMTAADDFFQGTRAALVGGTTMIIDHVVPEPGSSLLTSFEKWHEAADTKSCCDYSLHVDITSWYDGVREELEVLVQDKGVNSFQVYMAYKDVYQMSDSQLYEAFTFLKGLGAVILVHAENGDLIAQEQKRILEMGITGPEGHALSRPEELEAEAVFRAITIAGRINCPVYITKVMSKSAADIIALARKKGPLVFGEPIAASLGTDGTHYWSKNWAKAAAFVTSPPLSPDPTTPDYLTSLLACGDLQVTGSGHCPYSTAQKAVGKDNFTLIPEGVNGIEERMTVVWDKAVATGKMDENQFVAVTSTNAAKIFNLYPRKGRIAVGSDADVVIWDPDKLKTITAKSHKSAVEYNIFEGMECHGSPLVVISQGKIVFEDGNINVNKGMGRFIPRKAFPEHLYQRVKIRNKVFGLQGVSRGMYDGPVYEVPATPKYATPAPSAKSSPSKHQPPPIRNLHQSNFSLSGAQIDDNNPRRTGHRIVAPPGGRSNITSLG
Chain of UniProt Q13901 (Q13901 whole entry, looked up): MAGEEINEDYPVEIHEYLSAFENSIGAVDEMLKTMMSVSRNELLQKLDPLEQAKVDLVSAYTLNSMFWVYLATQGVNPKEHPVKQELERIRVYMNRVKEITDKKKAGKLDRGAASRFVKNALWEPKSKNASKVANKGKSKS
Chain of UniProt P24311 (P24311 whole entry, looked up): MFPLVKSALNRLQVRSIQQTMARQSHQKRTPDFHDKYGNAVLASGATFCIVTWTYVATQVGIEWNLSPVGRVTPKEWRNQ
Chain of UniProt Q02224 (Q02224 whole entry, looked up): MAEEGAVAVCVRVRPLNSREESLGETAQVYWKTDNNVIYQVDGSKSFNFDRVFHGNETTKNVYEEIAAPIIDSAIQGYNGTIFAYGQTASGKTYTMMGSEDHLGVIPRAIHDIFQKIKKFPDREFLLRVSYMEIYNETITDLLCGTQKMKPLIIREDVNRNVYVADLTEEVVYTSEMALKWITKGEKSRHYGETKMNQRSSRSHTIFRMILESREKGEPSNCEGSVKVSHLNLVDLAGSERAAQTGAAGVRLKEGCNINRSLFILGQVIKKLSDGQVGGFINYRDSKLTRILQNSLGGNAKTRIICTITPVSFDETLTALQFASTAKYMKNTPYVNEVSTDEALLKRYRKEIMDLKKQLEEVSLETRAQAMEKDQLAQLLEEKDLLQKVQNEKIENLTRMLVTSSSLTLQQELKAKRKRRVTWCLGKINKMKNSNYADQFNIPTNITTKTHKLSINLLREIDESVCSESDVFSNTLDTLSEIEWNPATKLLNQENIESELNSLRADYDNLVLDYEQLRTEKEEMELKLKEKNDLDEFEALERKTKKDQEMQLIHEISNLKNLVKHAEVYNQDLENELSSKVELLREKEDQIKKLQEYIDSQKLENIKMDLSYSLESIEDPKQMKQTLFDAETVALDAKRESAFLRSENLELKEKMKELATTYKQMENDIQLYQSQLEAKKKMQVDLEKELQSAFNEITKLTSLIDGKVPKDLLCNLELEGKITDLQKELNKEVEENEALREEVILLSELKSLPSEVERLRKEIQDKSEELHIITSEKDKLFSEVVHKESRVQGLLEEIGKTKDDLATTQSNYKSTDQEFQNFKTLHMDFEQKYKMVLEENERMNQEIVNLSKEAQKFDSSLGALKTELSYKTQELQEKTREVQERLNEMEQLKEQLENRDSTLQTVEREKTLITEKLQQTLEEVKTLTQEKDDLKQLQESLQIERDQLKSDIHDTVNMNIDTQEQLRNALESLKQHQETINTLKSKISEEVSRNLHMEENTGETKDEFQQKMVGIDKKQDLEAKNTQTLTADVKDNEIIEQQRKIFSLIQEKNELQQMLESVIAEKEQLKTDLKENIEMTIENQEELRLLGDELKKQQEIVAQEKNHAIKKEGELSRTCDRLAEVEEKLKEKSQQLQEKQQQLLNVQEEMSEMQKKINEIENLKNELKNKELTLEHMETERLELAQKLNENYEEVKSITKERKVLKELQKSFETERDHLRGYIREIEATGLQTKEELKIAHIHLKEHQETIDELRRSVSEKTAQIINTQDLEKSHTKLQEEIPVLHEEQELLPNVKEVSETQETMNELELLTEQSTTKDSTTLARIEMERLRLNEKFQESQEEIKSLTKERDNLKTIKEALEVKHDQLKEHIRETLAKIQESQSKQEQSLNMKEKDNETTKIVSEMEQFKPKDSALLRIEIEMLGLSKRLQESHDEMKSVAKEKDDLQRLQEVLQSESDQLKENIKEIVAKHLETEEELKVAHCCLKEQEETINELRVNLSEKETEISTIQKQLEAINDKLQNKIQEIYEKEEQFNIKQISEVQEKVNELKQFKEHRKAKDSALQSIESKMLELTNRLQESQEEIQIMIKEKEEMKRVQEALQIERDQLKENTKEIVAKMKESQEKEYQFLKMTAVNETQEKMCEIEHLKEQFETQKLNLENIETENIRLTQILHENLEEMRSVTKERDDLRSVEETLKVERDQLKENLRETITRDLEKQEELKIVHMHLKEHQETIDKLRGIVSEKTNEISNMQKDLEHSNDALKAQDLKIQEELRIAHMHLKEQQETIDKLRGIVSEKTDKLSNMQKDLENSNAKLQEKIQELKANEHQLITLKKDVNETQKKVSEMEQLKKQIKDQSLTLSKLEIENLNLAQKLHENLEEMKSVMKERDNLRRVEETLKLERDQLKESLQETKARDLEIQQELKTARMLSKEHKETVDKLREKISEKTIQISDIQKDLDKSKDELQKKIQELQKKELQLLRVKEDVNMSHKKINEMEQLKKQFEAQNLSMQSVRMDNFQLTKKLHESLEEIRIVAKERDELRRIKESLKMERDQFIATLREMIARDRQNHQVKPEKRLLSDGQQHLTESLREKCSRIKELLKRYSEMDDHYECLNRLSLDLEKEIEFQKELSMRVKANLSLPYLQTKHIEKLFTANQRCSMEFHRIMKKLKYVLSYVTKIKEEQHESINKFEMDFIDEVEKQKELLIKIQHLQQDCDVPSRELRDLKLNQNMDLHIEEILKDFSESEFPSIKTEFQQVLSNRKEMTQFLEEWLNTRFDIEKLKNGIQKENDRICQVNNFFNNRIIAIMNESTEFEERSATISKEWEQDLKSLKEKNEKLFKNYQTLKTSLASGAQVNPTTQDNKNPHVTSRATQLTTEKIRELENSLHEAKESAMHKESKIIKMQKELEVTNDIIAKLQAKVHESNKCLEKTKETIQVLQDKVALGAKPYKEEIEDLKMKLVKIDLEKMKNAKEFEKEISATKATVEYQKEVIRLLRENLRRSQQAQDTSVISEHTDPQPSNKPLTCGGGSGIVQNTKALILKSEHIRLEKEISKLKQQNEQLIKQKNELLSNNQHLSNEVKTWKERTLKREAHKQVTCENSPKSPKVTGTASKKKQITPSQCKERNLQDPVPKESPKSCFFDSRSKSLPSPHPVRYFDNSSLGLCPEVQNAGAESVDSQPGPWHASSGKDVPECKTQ
Chain of UniProt P55210 (P55210 whole entry, looked up): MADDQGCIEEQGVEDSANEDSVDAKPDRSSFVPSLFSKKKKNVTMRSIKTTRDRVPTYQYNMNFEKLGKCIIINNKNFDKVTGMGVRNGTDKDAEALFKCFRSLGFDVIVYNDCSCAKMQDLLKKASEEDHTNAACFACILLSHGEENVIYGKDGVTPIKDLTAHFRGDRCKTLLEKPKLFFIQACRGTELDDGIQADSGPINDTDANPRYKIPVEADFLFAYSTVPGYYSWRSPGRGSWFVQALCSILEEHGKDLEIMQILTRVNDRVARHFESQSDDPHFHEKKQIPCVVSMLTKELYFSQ
Chain of UniProt P15954 (P15954 whole entry, looked up): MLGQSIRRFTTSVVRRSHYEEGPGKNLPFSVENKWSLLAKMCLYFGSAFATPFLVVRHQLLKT
Chain of UniProt Q9NRR8 (Q9NRR8 whole entry, looked up): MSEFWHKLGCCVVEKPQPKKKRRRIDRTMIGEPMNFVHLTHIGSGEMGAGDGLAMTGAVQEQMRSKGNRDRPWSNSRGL
Chain of UniProt Q14677 (Q14677 whole entry, looked up): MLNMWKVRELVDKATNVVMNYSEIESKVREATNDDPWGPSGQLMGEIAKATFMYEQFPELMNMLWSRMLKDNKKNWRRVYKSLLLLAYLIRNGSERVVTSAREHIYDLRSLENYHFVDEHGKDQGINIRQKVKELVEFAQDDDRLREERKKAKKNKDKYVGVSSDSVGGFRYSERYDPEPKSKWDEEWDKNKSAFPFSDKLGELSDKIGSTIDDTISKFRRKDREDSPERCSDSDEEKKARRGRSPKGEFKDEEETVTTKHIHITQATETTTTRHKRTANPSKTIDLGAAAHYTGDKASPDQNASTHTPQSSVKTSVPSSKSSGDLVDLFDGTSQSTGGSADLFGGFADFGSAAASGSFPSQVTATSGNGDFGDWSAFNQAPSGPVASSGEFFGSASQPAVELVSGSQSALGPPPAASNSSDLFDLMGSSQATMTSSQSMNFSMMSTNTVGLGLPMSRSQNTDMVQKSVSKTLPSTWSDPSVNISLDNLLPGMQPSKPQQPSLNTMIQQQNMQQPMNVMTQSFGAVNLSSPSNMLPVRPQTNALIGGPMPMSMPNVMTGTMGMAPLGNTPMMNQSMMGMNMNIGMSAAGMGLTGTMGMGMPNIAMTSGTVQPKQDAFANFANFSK
Chain of UniProt Q6P5X5 (Q6P5X5 whole entry, looked up): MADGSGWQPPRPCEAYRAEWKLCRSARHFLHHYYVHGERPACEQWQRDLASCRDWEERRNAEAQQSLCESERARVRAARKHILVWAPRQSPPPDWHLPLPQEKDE

Target | log2 fold change (bafetinib) | log2 fold change (nilotinib) | log2 fold change [1] | log2 fold change (dasatinib) | log2 fold change [2] | log2 fold change [3] | log2 fold change (mubritinib) | log2 fold change [4] | log2 fold change [5] | log2 fold change [6] | log2 fold change (citarinostat) | log2 fold change (silmitasertib) | log2 fold change [7] | log2 fold change [8] | log2 fold change [9] | log2 fold change (tipifarnib) | log2 fold change [10] | log2 fold change (entinostat) | log2 fold change [11] | log2 fold change (vorinostat)
CLINT1 (UniProt Q14677) | -0.053 | 0.065 | -0.048 | 0.142 | -0.151 | 0.047 | -0.007 | 0.001 | 0.037 | 0.034 | -0.146 | 0.021 | 0.058 | 0.062 |  |  |  |  |  | 
CDC42SE1 (UniProt Q9NRR8) | -0.37 | 0.055 | 0.055 | -0.022 | -0.155 | 0.107 | -0.065 | 0.055 | -0.065 | -0.002 | -0.048 | 0.128 | -0.065 | -0.103 | -0.002 | -0.01 | -0.244 | -0.042 |  | 
COX7B (UniProt P24311) | 0.109 | 0.053 | 0.037 | 0.074 | 0.01 | -0.011 | 0.026 | -0.001 | -0.028 | 0.02 | -0.013 | 0.039 | 0.036 | -0.026 |  | -0.024 | 0.094 | -0.054 | 0.037 | 0.012
CCND3 (UniProt P30281) | 0.07 |  |  | -0.08 |  | 0.04 | 0.024 | -0.204 | -0.001 | 0.184 | 0 | 0.28 | 0.069 | 0.183 | 0.092 | 0.026 |  |  | -0.016 | 0.048
CLPTM1L (UniProt G5E9Z2) | 0.156 | -0.22 | 0.099 |  | -0.053 | 0.037 | 0.047 | 0.237 | -0.175 | -0.028 |  | -0.05 | 0.445 |  |  |  | 0.139 | -0.012 | 0.176 | 0.022
C22orf39 (UniProt Q6P5X5) | -0.04 | -0.07 | 0.038 | -0.232 | -0.12 | -0.036 | 0.031 | -0.036 | -0.106 |  |  | 0.016 | 0.089 |  | 0.031 | -0.071 | 0.093 | 0.037 |  | 
CASP7 isoform 3 (UniProt P55210) | -1.01 (active) | 0.145 | -0.001 | -0.239 | -0.102 |  |  |  |  |  | -0.058 |  | -0.048 | 0.021 |  |  |  |  | -0.401 | 0.044
CNN3 (UniProt Q15417) | 0.02 | -0.066 | -0.056 | -0.057 | 0.108 | 0.023 | 0.06 | -0.125 | -0.124 | -0.144 | 0.047 | 0.047 | -0.032 | -0.001 |  | -0.107 | -0.051 | 0.091 | -0.025 | 0.023
CASP8 isoform 9 (UniProt Q14790) | 0.072 | -0.183 | 0.018 | -0.039 | 0.069 |  | -0.095 | -0.051 | -0.186 | -0.151 | -0.048 | 0.12 | 0.008 | 0.009 | -0.066 | -0.094 | -0.06 | -0.119 | 0.093 | -0.021
CRMP1 isoform 2 (UniProt Q14194) | -0.024 | -0.012 | 0.221 | -0.074 | -0.138 | 0.182 |  | 0 |  | -0.099 |  |  |  |  |  |  | -0.121 | -0.055 | -0.035 | 0.193
CRTC1 isoform 2 (UniProt Q6UUV9) | 0.021 |  |  | -0.034 |  |  |  | -0.151 |  | 0.01 |  |  | -0.371 |  | -0.079 | -0.267 | -0.132 | 0.044 | -0.093 | 0.012
C1D (UniProt Q13901) | -0.026 | 0.059 | -0.074 |  | -0.027 |  | 0.132 | 0.322 (active) | 0 | 0.033 | 0.067 | 0.072 | 0.003 | 0.008 | 0.018 | 0.151 | 0.187 | -0.012 | -0.013 | 0.116
CENPE (UniProt Q02224) | 0.143 |  |  | -0.35 |  | 0.14 |  | 0.731 |  | 0.114 |  |  |  |  | -0.123 | -0.033 | 0.127 | -0.153 | 0.069 | -0.238
COX7C (UniProt P15954) | -0.066 | 0.148 | -0.041 | 0.073 | -0.158 |  | 0.112 | 0.048 | -0.013 | 0.046 | 0.079 | -0.003 | -0.089 | -0.059 | 0.366 | 0.105 | 0.009 | 0.014 | -0.077 | -0.017
CAB39L (UniProt Q9H9S4) | -0.055 |  |  | -0.255 |  |  |  | 0.083 |  | -0.162 | -0.093 |  | -0.043 | -0.101 | -0.032 | 0.042 | 0.035 | -0.016 | -0.041 | -0.197
CLN5 (UniProt O75503) | -0.945 (active) | 0.041 | -0.508 | -0.46 | 0.026 | -0.119 | -0.169 | -0.41 | -0.858 (active) |  |  | 0.192 | -0.014 |  |  | 0.002 | -0.133 | 0.02 | 0.019 | -0.087
CHST10 (UniProt O43529) | -0.036 | 0.092 | -0.081 |  | 0.104 | 0.071 | 0.064 | 0.023 | -0.142 |  |  | -0.059 | -0.032 |  | -0.09 | 0.05 | 0.059 | 0.048 | 0.052 | 0.015
CMTM3 (UniProt Q96MX0) | 0.05 | -0.056 | -0.007 | 0.017 | 0.013 | 0.05 | -0.052 | -0.033 | -0.08 | 0.072 | -0.118 | 0.009 | 0.096 | -0.189 |  | 0.098 | -0.056 | -0.03 | -0.078 | -0.087
